Our source for the outcome and AC50 values is PubChem BioAssay (EPA / NIEHS).

Where “and” joins values, the source holds several entries; their conditions need not be identical. Equal entries are not always repeated. The source holds several records for some structures; these can differ, active in one and inactive in another. Calls of active or inactive are those of the source. How the source made its calls: active means hit-call score of the fitted dose curve at least 0.9, where 1 is the maximum; inactive means score below 0.9.

Read-out in the assay: Human Leukocyte Antigen - DR isotype (HLADR), HLA-DRA (gene 3122)
The assay is described as follows: BSK_3C_HLADR: BioMAP Diversity Plus: 3C Assay for Human Leukocyte Antigen - DR isotype (HLADR) Biomarker Activity (AID 2283019). The note with it: primary human endothelial cells (HUVEC); actives raise or lower the signal. On the procedure: BSK_3C is a cell-based, multiplexed-readout assay that uses umbilical vein endothelium, a human vascular primary cell, with measurements taken at 24 hours after chemical dosing in a 96-well plate.BSK_3C_HLADR is an assay component measured in the BSK_3C assay. It measures HLA-DR antibody related to regulation of gene expression using ELISA technology.Data from the assay component BSK_3C_HLADR was analyzed into 1 assay endpoint. This assay endpoint, BSK_3C_HLADR, was analyzed with bidirectional fitting relative to DMSO as the negative control and baseline of activity. Using a type of binding reporter, gain or loss-of-signal activity can be used to understand changes in the signaling as they relate to the gene HLA-DRA. Furthermore, this assay endpoint can be referred to as a primary readout, because this assay has produced multiple assay endpoints where this one serves a signaling function. To generalize the intended target to other relatable targets, this assay endpoint is annotated to the cell adhesion molecules intended target family, where the subfamily is MHC Class II.
The levels of cell surface (or secreted, indicated by the prefix "s") biomarker endpoints were measured by ELISA. Overt cytotoxicity to cells in confluent adherent cultures (all systems other than the BT system) was assessed by measuring total protein levels using sulforhodamine B (SRB) staining in parallel cultures at the time of biomarker measurements, indicated as SRB endpoints. For proliferation assays for adherent cell types, individual cell types are cultured at sub-confluence and relative cell numbers quantified by SRB staining at time points optimized for each system (48 h: 3C and CASM3C systems; 72 h: BT and HDF3CGF systems; 96 h: SAg system). SRB was performed by staining cells with 0.1% SRB after fixation with 10% TCA and reading wells at 560 nm.Viability and proliferation of PBMC (T cells) was quantified by Alamar Blue reduction for the SAg and BT systems. For PBMC viability (referred to as PBMC Cytotoxicity within the assay endpoint names), cells were plated (75,000/well in a 96-well plate) and then chemical samples added for 1 h before addition of activators, SEB and TSST-1 (20 ng/mL final concentration each). Cells were incubated for 90 h. Then, Alamar Blue (20 uL/well) (Invitrogen, Cat DAL1100) was added for 6 h, and the plates were read with a fluorescence microplate reader at 546/580 nm (excitation/emission). For PBMC proliferation, cells were plated and activated as above but incubated for only 16 h prior to addition of Alamar Blue. Plates were read after 6 h.
In the case of `CC(C)(O)C(=O)Nc1ccc([N+](=O)[O-])c(C(F)(F)F)c1`, the outcome was inactive.
Same read-out and setting: the entry for `C[C@]12CCC(=O)C=C1CC[C@@H]1[C@@H]2CC[C@@]2(C)[C@H]1CC[C@]2(C)O` is “inactive”.
By AC50 is commonly meant the concentration giving half of the maximal activity seen. Turning to `CCOC(=O)C(O)(c1ccc(Cl)cc1)c1ccc(Cl)cc1`, the half-maximal activity concentration (AC50) is 31.3 µM (active).
Regarding `Cc1cccc(C)c1N`, the outcome was inactive.
On to `Oc1ccc(C(c2ccc(O)cc2)(C(F)(F)F)C(F)(F)F)cc1`, for which the AC50 was 18.5 µM (active).
`COS(=O)(=O)OC`: the outcome was inactive.
For `CC(c1ccc(O)cc1)(c1ccc(O)cc1)c1ccc(O)cc1`, the AC50 is 28.5 µM (active).
Turning to `ClC1=C(Cl)[C@]2(Cl)[C@@H]3[C@H]4C[C@H]([C@@H]5O[C@H]45)[C@@H]3[C@@]1(Cl)C2(Cl)Cl`, the AC50 is 7.35 µM (active).
Turning to `O=C(O)C(F)(F)C(F)(F)C(F)(F)C(F)(F)C(F)(F)C(F)(F)C(F)(F)C(F)(F)F`, the result was inactive; the concentration at half-maximal activity (AC50) is 57.3 µM (active) and 55 µM (active).
As to `O=C(NC(=O)c1cc(F)c(F)cc1Cl)Nc1cc(F)ccc1N1CCC(C(=O)O)CC1`, the result was inactive.
Take `ClC1=C(Cl)[C@]2(Cl)[C@@H]3[C@@H](Cl)[C@H]4O[C@H]4[C@@H]3C1(Cl)C2(Cl)Cl`: the AC50 was 11.5 µM (active).
`CC(C)C(=O)OCC(C)(C)C(OC(=O)C(C)C)C(C)C` (stereo not given): the result was inactive.
For `CCCCCCCCOC(=O)c1ccccc1C(=O)OCCCCCCCC`, the half-maximal activity concentration (AC50) is 12.9 µM (active).
For the compound `CCC(C)(c1ccc(O)cc1)c1ccc(O)cc1`, the AC50 is 24.7 µM (active).
For `Cc1ccccc1CO[C@@H]1C[C@@]2(C(C)C)CC[C@]1(C)O2`, the outcome was inactive.
As for `N#Cc1ccc(N(CC(N)=O)CC(F)(F)F)cc1C(F)(F)F`, the result was inactive.
For the compound `Cc1ccccc1[N+](=O)[O-]`, the result was inactive.
Still for that read-out and setting: next, `Cc1cc(O)ccc1Cl`: “inactive”; `O=S(=O)(O)C(F)(F)C(F)(F)C(F)(F)C(F)(F)C(F)(F)C(F)(F)F`: “inactive”.
Regarding `NS(=O)(=O)C(F)(F)C(F)(F)C(F)(F)C(F)(F)C(F)(F)C(F)(F)C(F)(F)C(F)(F)F`, the AC50 was 27.1 µM (active) and 42.6 µM (active) and 44.3 µM (active).
Take `C=CC(N)=O`: the outcome was inactive.
Still for that read-out and setting: the entry for `CN(C)CCO` is “inactive”.
Consider `Cc1ccc(O)c(C)c1`, for which the AC50 is 7.99 µM (active).
In the case of `COc1ccc(O)c(C(C)(C)C)c1`, the outcome was inactive.
For the compound `O=NN(c1ccccc1)c1ccccc1`, the result was inactive.
Consider `Oc1c(Cl)c(Cl)c(Cl)c(Cl)c1Cl`, for which the AC50 was 14.7 µM (active) and 13.5 µM (active).
Regarding `CCCCCCOC(=O)c1ccccc1C(=O)OCCCCCC`, the result was inactive.
On to `Clc1ccc(C(c2ccccc2Cl)C(Cl)(Cl)Cl)cc1` (stereo not given), for which the AC50 was 10.2 µM (active).
`Cc1cc2c3c(c1)C(c1ccccc1)=N[C@@H](NC(=O)c1ccncc1)C(=O)N3CC2`: the result was inactive.
Consider `CCNc1nc(NC(C)C)nc(SC)n1`, for which the result was inactive.
Still for that read-out and setting: next, `CCCN(CCC)N=O`: “inactive”.
Regarding `c1cc2ccc3cccc4ccc(c1)c2c34`, the result was inactive.
Take `O=C(O)C(F)(F)C(F)(F)C(F)(F)C(F)(F)C(F)(F)C(F)(F)C(F)(F)C(F)(F)C(F)(F)F`: the concentration at half-maximal activity (AC50) was 33.2 µM (active) and 53.3 µM (active) and 56.7 µM (active).
In the case of `O=S(=O)(O)C(F)(F)C(F)(F)C(F)(F)C(F)(F)F`, the result was inactive.
Same read-out and setting: the entry for `Clc1ccc(C(Cl)(Cl)Cl)cc1` is “inactive”; for `CC1=C2C[C@H]3[C@@H](CC=C4C[C@@H](O)CC[C@@]43C)[C@@H]2CC[C@]12O[C@@H]1C[C@H](C)CN[C@H]1[C@H]2C` it is “inactive”.
Consider `CCC(C)c1cc([N+](=O)[O-])cc([N+](=O)[O-])c1O` (stereo not given), for which the half-maximal activity concentration (AC50) is 14 µM (active).
Still for that read-out and setting: next, `CC(C)(c1ccccc1)c1ccc(O)cc1`: 39 µM (active).
On to `Oc1ccc(Cl)cc1Cl`, for which the result was inactive.
